According to PubChem BioAssay (NCI):
“And” between values parts separate entries of the source, which are not always exact repeats. Identical values can stand only once. The panel holds about 83,000 compounds, 20% with a hit somewhere; the sample as a whole holds those more often.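 Plates (96-well) were seeded with cells, treated with compound at one concentration, and incubated for 48 hours before percent growth was determined.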 Unmarked numbers belong to inactive results. The source made the active and inactive calls. The calls were made as follows: active = growth percent below 10; inactive = the rest.

system: HL-60(TB) leukemia; assay: NCI-60 one-dose screen, 48 h (100 = growth as untreated, 0 = no growth, -100 = all killed); details: 10 µM unless noted

Row | SMILES | growth
1 | Cc1cc(=O)oc2c1ccc1oc(C#N)c(C)c12 | 107%
2 | C=CCNc1nnc(C)s1 | 139%
3 | Cc1cc(C(=O)O)c(C)cc1C(=O)O | 113%
4 | COc1ccc(-c2nnc(-c3ccc4c(c3)nc(-c3ccncc3)n4C3CCCCC3)o2)cc1 | 46.1%
5 | Cc1c(O)c(N=Nc2ccc(C(=O)O)c(O)c2)c2ccccc2c1O | 77.4%
6 | Cc1c(N)ccc(-c2ccc(N)c(C)c2S(=O)(=O)O)c1S(=O)(=O)O | 94.7%
7 | COc1ccc(-c2cc(-c3ccc(Cl)cc3)c(C#N)c(=O)n2CCCCC(=O)Nc2ccccc2N)cc1 | 3.34% (active)
8 | NC(=S)N/N=C/Cc1ccccc1 | 47.2%
9 | COc1ccc(CCN(C)CCCC(C#N)(c2ccc(OC)c(OC)c2)C(C)C)cc1OC (stereo not drawn) | 92.4% and 72.5% and 104%
10 | Fc1ccc(CNc2cccc3[nH]c(C(F)(F)F)nc23)cc1 | 55%
11 | Cc1cc(CC(=O)O)n(C)c1C(=O)c1ccc(Cl)cc1 | 105%
12 | C=C1NC(=O)C(C(C)CC)NC(=O)C2CSCC(NC(=O)CCC(=O)O)C(=O)NC(Cc3ccccc3)C(=O)NC(C)C(=O)NC(CC(C)CC)C(=O)NC(C(=O)NC(Cc3ccccc3)C(=O)N3CCCC3C(=O)N2)C(C)OC(=O)C(CO)NC(=O)C(C(O)COC)N(C)C(=O)C(C(C)C)NC(=O)C(CC(C)CC)NC1=O (stereo not drawn) | -26.8% [6 µM] (active)
13 | NC1=NC(c2ccccc2)N=C(Nc2ccccc2)N1 (stereo not drawn) | 95.7% and 111%
14 | COc1cc(NC(=O)CCSc2nc3ccccc3c(=O)n2CCc2ccccn2)cc(OC)c1OC | 99.1%
15 | c1ccc2cc(C[n+]3ccn(Cc4ccc5ccccc5n4)c3)ccc2c1 | -42.3% (active) and -25.4% (active)
16 | CC(C)(C)n1cc(-c2ccnc(NCCCNS(=O)(=O)c3ccc(F)cc3)c2)c(-c2cccc(F)c2)n1 | 38.2%
17 | COc1ccc(CC(=O)Nc2nn3c(-c4cc(C(F)(F)F)cc(C(F)(F)F)c4)nnc3s2)cc1 | 52%
18 | O=C(O)C(O)c1ccccc1 (stereo not drawn) | 97.3%
19 | CCOC(=O)/C=C/c1ccc(C(=O)OCC)[nH]1 | 51.2%
20 | Oc1c(Cl)cc(Cl)c(Cl)c1CNCCNCc1c(O)c(Cl)cc(Cl)c1Cl | -10.5% (active)
21 | CN1CCN(c2ccc(NC(=O)c3nc4ccc5[nH]ncc5c4c4c3CCCC4)cc2C(F)(F)F)CC1 | 28%
22 | CCN(CC)CCOc1ccc(-c2nc3cc(Cl)ccc3s2)cc1 | -74.2% (active)
23 | [2H]C1([2H])[C@H](C)O[C@H](C)C([2H])([2H])N1c1ccc(NC(=O)c2cccc(-c3ccc(OC(F)(F)F)cc3)c2C)cn1 | 56.3%
24 | C#Cc1cccc(Nc2ncnc3ccc(-c4cncc(NS(C)(=O)=O)c4)cc23)c1 | 4% (active)
25 | COc1ccc(Sc2ccc3[nH]c(=O)nc(N)c3c2)cc1 | 94.9%
26 | NC(=O)c1ccc[n+](Cc2ccccc2)c1 | 152%
27 | Nc1ccc(S(=O)(=O)c2ccc(N)cc2)cc1 | 67.4%
28 | COc1ccc(C(=O)/C=C/c2cc3ccccc3[nH]c2=O)cc1 | 33.7%
